In PubChem BioAssay (Tox21):
Results filed as inconclusive are left out. Where a call stands in place of a potency, no number is given. Activity calls are given as the source filed them. The call rests on the fitted dose curve; in most records, active means well fitted cell-killing curve with a large enough effect in the repeat runs; inconclusive means weak or mixed curves, or effect the other way; inactive means flat fitted curve, though single readings scatter.

experiment: cAMP Responsive Elements (CRE) small molecule antagonists, cell-based qHTS assay: qHTS cell viability counter screen (AID 2060913); conditions: CRE-bla HEK293T viability, CellTiter-Glo luminescence, 5 h; series mostly up to 92.4 µM; further: nearly all actives have a fitted effect of over 40% in size; further: potency means the concentration at half of the fitted maximal effect
How it was run: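 HEK293T CRE-bla, 2,000 cells/well, 18 h preincubation; cpd in DMSO + NKH477 0.25 uM final, 3 h 37 C/5% CO2; LiveBLAzer 2 h RT, then CellTiter-Glo 30 min RT, luminescence.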

With `Nc1ccc([N+](=O)[O-])c(N)c1` as the molecule, how does the Potency read?
Its Potency is “inactive”.

With `Cc1ccc(C)c(N)c1` as the molecule, how does the Potency read?
The Potency was “inactive”.

For `Nc1ccc(S(N)(=O)=O)cc1`, which Potency is on record?
Its Potency is “inactive”.

With `ClC(Cl)(Cl)c1ccc(C(Cl)(Cl)Cl)cc1` as the molecule, how does the Potency read?
The Potency was “inactive”.

With `Cn1c(=O)c2c(ncn2CC(=O)O)n(C)c1=O` as the molecule, how does the Potency read?
The Potency was “inactive”.

Which Potency does the source give for `CC#C[C@]1(O)CC[C@H]2[C@@H]3CCC4=CC(=O)CCC4=C3[C@@H](c3ccc(N(C)C)cc3)C[C@@]21C` here?
Its Potency is “inactive”.

For `CC1(C)O[C@@H]2C[C@H]3[C@@H]4C[C@H](F)C5=CC(=O)C=C[C@]5(C)[C@H]4[C@@H](O)C[C@]3(C)[C@]2(C(=O)CO)O1`, which Potency is on record?
The Potency was “inactive”.

For `CCOC(=O)COc1ccc(C)cc1`, which Potency is on record?
The Potency was “inactive”.

Which Potency does the source give for `NCC1CCC(C(=O)Oc2ccc(CCC(=O)O)cc2)CC1` (stereo not given) here?
The Potency was “inactive”.

With `Nc1nc(N)nc(-c2cc(Cl)ccc2Cl)n1` as the molecule, how does the Potency read?
The Potency was “inactive”.

Which Potency does the source give for `Clc1ccc2n[nH]nc2c1` here?
The Potency was “inactive”.

For `C[C@H]1[C@H]2CC[C@H]3[C@@H]4CC=C5C[C@@H](N(C)C)CC[C@]5(C)[C@H]4CC[C@]23CN1C`, which Potency is on record?
The Potency was “inactive”.

Which Potency does the source give for `COC[C@H](c1ccc(C(F)(F)F)cc1)N1CCN(C2(C)CCN(C(=O)c3c(C)ncnc3C)CC2)C[C@H]1C` here?
Its Potency is “inactive”.

With `NNc1nc(-c2ccc(N)cc2)cs1` as the molecule, how does the Potency read?
Its Potency is “inactive”.

Which Potency does the source give for `COc1ccc(OC)c(OC)c1` here?
Its Potency is “inactive”.

For `O=C(O)[C@@H](O)[C@H](O)[C@H](O)[C@@H](O)C(=O)O`, which Potency is on record?
Its Potency is “inactive”.

Which Potency does the source give for `O=C(CCCN1CC=C(n2c(=O)[nH]c3ccccc32)CC1)c1ccc(F)cc1` here?
Its Potency is “inactive”.

Which Potency does the source give for `O=S1(=O)c2cccc3cccc(c23)N1CCCN1CCN(c2ccc(F)cc2)CC1` here?
Its Potency is “inactive”.

For `CS(=O)(=O)OCCCCOS(C)(=O)=O`, which Potency is on record?
The Potency was “inactive”.

Which Potency does the source give for `Oc1ccc(N=Nc2ccccc2)cc1` here?
The Potency was “inactive”.

With `CCCCOCCOCCSC#N` as the molecule, how does the Potency read?
Its Potency is “inactive”.

With `CN(C)C=O` as the molecule, how does the Potency read?
Its Potency is “inactive”.

For `CCCC/C=C/C=C\C=O`, which Potency is on record?
The Potency was “inactive”.

For `O=C1N(c2ccccc2)c2ccccc2C1(Cc1ccncc1)Cc1ccncc1`, which Potency is on record?
Its Potency is “inactive”.

With `OCCC(F)(F)C(F)(F)C(F)(F)C(F)(F)C(F)(F)C(F)(F)C(F)(F)C(F)(F)F` as the molecule, how does the Potency read?
Its Potency is “inactive”.

For `CCNCCO`, which Potency is on record?
Its Potency is “inactive”.

With `O=[N+]([O-])C(CO)(CO)CO` as the molecule, how does the Potency read?
Its Potency is “inactive”.

With `CCOC(=O)[C@H](C)O` as the molecule, how does the Potency read?
The Potency was “inactive”.

With `CC(C)CCCC(C)CC=O` (stereo not given) as the molecule, how does the Potency read?
The Potency was “inactive”.

With `CCc1c2c(nc3ccc(OC(=O)N4CCC(N5CCCCC5)CC4)cc13)-c1cc3c(c(=O)n1C2)COC(=O)[C@]3(O)CC` as the molecule, how does the Potency read?
Its Potency is “inactive”.

Which Potency does the source give for `C[N+]12CCC(CC1)C(OC(=O)C(O)(c1ccccc1)c1ccccc1)C2` (stereo not given) here?
The Potency was “inactive”.

For `Cc1ncc([N+](=O)[O-])n1CC(C)O` (stereo not given), which Potency is on record?
Its Potency is “inactive”.

Which Potency does the source give for `CCO[Si](CCCNC(N)=O)(OCC)OCC` here?
Its Potency is “inactive”.

For `NC(=O)NNC(N)=O`, which Potency is on record?
Its Potency is “inactive”.

Which Potency does the source give for `CCCOC(=O)c1c(Cl)c(Cl)c(Cl)c(Cl)c1C(=O)OCCC` here?
The Potency was “inactive”.

For `O=CCCCC=O`, which Potency is on record?
Its Potency is “inactive”.

With `CCOC(=O)CC(=O)c1ccccc1` as the molecule, how does the Potency read?
Its Potency is “inactive”.

With `C[C@@H](Oc1ccc(CNC(=O)c2cccnc2Oc2ccc3c(c2)OCO3)c(F)c1)C(=O)O` as the molecule, how does the Potency read?
Its Potency is 13.7 µM (active).

For `O=[N+]([O-])c1ccc(O)c2ncccc12`, which Potency is on record?
The Potency was “inactive”.

Which Potency does the source give for `CC1=CC(O)CC(C)(C)C1` (stereo not given) here?
The Potency was “inactive”.

experiment: cAMP Responsive Elements (CRE) small molecule agonists, cell-based qHTS assay: qHTS cell viability counter screen (AID 2060914); conditions: CRE-bla HEK293T viability, CellTiter-Glo luminescence, 5 h; series mostly up to 92.4 µM;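 further: viability read after 3 h of compound exposure; nearly all actives have a fitted effect of over 50% in size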
How it was run: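 CRE-bla HEK293T cells in 10% dialyzed FBS medium were exposed to compounds for 3 h at 37C after 18 h plating. CellTiter-Glo was then added in the same wells, and luminescence was read after 30 min at room temperature.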

For `Nc1ccc([N+](=O)[O-])c(N)c1`, which Potency is on record?
Its Potency is “inactive”.

For `Cc1ccc(C)c(N)c1`, which Potency is on record?
The Potency was “inactive”.

Which Potency does the source give for `Nc1ccc(S(N)(=O)=O)cc1` here?
The Potency was “inactive”.

With `ClC(Cl)(Cl)c1ccc(C(Cl)(Cl)Cl)cc1` as the molecule, how does the Potency read?
The Potency was “inactive”.

With `Cn1c(=O)c2c(ncn2CC(=O)O)n(C)c1=O` as the molecule, how does the Potency read?
Its Potency is “inactive”.

With `CC#C[C@]1(O)CC[C@H]2[C@@H]3CCC4=CC(=O)CCC4=C3[C@@H](c3ccc(N(C)C)cc3)C[C@@]21C` as the molecule, how does the Potency read?
Its Potency is “inactive”.

Which Potency does the source give for `CC1(C)O[C@@H]2C[C@H]3[C@@H]4C[C@H](F)C5=CC(=O)C=C[C@]5(C)[C@H]4[C@@H](O)C[C@]3(C)[C@]2(C(=O)CO)O1` here?
The Potency was “inactive”.

For `CCOC(=O)COc1ccc(C)cc1`, which Potency is on record?
Its Potency is “inactive”.

With `NCC1CCC(C(=O)Oc2ccc(CCC(=O)O)cc2)CC1` (stereo not given) as the molecule, how does the Potency read?
Its Potency is “inactive”.

With `Nc1nc(N)nc(-c2cc(Cl)ccc2Cl)n1` as the molecule, how does the Potency read?
Its Potency is “inactive”.

With `Clc1ccc2n[nH]nc2c1` as the molecule, how does the Potency read?
Its Potency is “inactive”.

For `C[C@H]1[C@H]2CC[C@H]3[C@@H]4CC=C5C[C@@H](N(C)C)CC[C@]5(C)[C@H]4CC[C@]23CN1C`, which Potency is on record?
Its Potency is “inactive”.

With `COC[C@H](c1ccc(C(F)(F)F)cc1)N1CCN(C2(C)CCN(C(=O)c3c(C)ncnc3C)CC2)C[C@H]1C` as the molecule, how does the Potency read?
The Potency was “inactive”.

Which Potency does the source give for `NNc1nc(-c2ccc(N)cc2)cs1` here?
The Potency was “inactive”.

With `COc1ccc(OC)c(OC)c1` as the molecule, how does the Potency read?
Its Potency is “inactive”.

With `O=C(O)[C@@H](O)[C@H](O)[C@H](O)[C@@H](O)C(=O)O` as the molecule, how does the Potency read?
The Potency was “inactive”.

For `O=C(CCCN1CC=C(n2c(=O)[nH]c3ccccc32)CC1)c1ccc(F)cc1`, which Potency is on record?
The Potency was “inactive”.

With `O=S1(=O)c2cccc3cccc(c23)N1CCCN1CCN(c2ccc(F)cc2)CC1` as the molecule, how does the Potency read?
Its Potency is “inactive”.

With `CS(=O)(=O)OCCCCOS(C)(=O)=O` as the molecule, how does the Potency read?
The Potency was “inactive”.

With `Oc1ccc(N=Nc2ccccc2)cc1` as the molecule, how does the Potency read?
Its Potency is “inactive”.

Which Potency does the source give for `CCCCOCCOCCSC#N` here?
Its Potency is “inactive”.

With `CN(C)C=O` as the molecule, how does the Potency read?
The Potency was “inactive”.

With `CCCC/C=C/C=C\C=O` as the molecule, how does the Potency read?
Its Potency is “inactive”.

For `O=C1N(c2ccccc2)c2ccccc2C1(Cc1ccncc1)Cc1ccncc1`, which Potency is on record?
The Potency was “inactive”.

For `OCCC(F)(F)C(F)(F)C(F)(F)C(F)(F)C(F)(F)C(F)(F)C(F)(F)C(F)(F)F`, which Potency is on record?
Its Potency is “inactive”.

With `CCNCCO` as the molecule, how does the Potency read?
Its Potency is “inactive”.

With `O=[N+]([O-])C(CO)(CO)CO` as the molecule, how does the Potency read?
The Potency was “inactive”.

For `CCOC(=O)[C@H](C)O`, which Potency is on record?
The Potency was “inactive”.

For `CC(C)CCCC(C)CC=O` (stereo not given), which Potency is on record?
The Potency was “inactive”.

For `CCc1c2c(nc3ccc(OC(=O)N4CCC(N5CCCCC5)CC4)cc13)-c1cc3c(c(=O)n1C2)COC(=O)[C@]3(O)CC`, which Potency is on record?
The Potency was “inactive”.

With `C[N+]12CCC(CC1)C(OC(=O)C(O)(c1ccccc1)c1ccccc1)C2` (stereo not given) as the molecule, how does the Potency read?
Its Potency is “inactive”.

With `Cc1ncc([N+](=O)[O-])n1CC(C)O` (stereo not given) as the molecule, how does the Potency read?
The Potency was “inactive”.

With `CCO[Si](CCCNC(N)=O)(OCC)OCC` as the molecule, how does the Potency read?
Its Potency is “inactive”.

For `NC(=O)NNC(N)=O`, which Potency is on record?
Its Potency is “inactive”.

With `CCCOC(=O)c1c(Cl)c(Cl)c(Cl)c(Cl)c1C(=O)OCCC` as the molecule, how does the Potency read?
The Potency was “inactive”.

Which Potency does the source give for `O=CCCCC=O` here?
The Potency was “inactive”.

With `CCOC(=O)CC(=O)c1ccccc1` as the molecule, how does the Potency read?
Its Potency is “inactive”.

For `C[C@@H](Oc1ccc(CNC(=O)c2cccnc2Oc2ccc3c(c2)OCO3)c(F)c1)C(=O)O`, which Potency is on record?
Its Potency is “inactive”.

With `O=[N+]([O-])c1ccc(O)c2ncccc12` as the molecule, how does the Potency read?
The Potency was “inactive”.

With `CC1=CC(O)CC(C)(C)C1` (stereo not given) as the molecule, how does the Potency read?
Its Potency is “inactive”.
